# PTHR1 ag – agonists of human PTHR1 parathyroid hormone receptor. HEK293 GP2 PTHR1 cells, GloSensor cAMP luminescence, 1 h. Potency, µM (top dose mostly 115 µM), hits mostly activators. actives 0.075% (n = 410,000); further: nearly all actives have a fitted effect of over 55% in size
#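 HEK-293-derived GP2 cells expressing PTHR1 and a GloSensor cAMP reporter, 3,000/well, plated overnight, given luciferin plus IBMX (each 0.5 mM as added) for 1 h at 37 °C, then compound for 1 h at 37 °C. Luminescence was read after 15 min at room temperature.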
# TRHR enhancer – allosterically enhances the human TRH receptor | actives 0.66% (n = 360,000) | P34981 | enhancement, % at 2 µM | TRHR cells, fluo-8 calcium fluorescence, EC20 TRH enhancement; in the data active means enhancement above about 30%
#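 TRHR-expressing cells loaded with fluo-8 calcium dye were read kinetically (ex 480/em 530) during compound addition, then stimulated with an EC20 of TRH (10 nM final). Enhancement of the Gq-mediated intracellular calcium response was scored.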
# TRHR agonist – TRH receptor (human) agonism; TRHR cells, calcium flux fluo-8, FDSS agonist mode; P34981; actives 0.18% (n = 360,000); activation, % at 2 µM; in the data active means activation above about 30%
#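 Agonist-mode FDSS calcium read (Ex 480/Em 530, 1 s cycles) in 1536-well TRHR cells with fluo-8 dye, after 10-cycle baseline and 23 nL compound addition; TRH at EC20 (10 nM final) added afterwards for the enhancer phase.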
# GLP1R cytotox – cytotoxic in the GLP-1 receptor inverse agonist counter-screen; HEK293 cAMP-luciferase reporter cells, luminescence, 24 h; AID 624418; actives 0.13% (n = 410,000); Potency, µM (doses to about 38.3 µM), usual class: inhibitors;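 further: loss of luciferase light is scored as toxicity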
#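 Seeding density was 200 cells/uL; after overnight-length (12 h) culture, 23 nL compounds went on for 24 h at 37 °C. Readout used a luciferase detection reagent, luminescence taken after 12 min at room temperature.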
# GLP1R inv ag – GLP-1 receptor (human) inverse agonism. Potency, µM (series often up to 38.3 µM), usual class: inhibitors. HEK293 GLP-1R CRE-luciferase, luminescence, 24 h; GLP-1R form is constitutively active. P43220. actives 1.6% (n = 410,000); further: nearly all actives have a fitted effect of over 55% in size
#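 Seeding at 200 cells/uL, 12 h culture, 24 hr compound treatment, then luciferase reagent and a luminescence read; cells are HEK293 stably expressing a constitutively active GLP-1R plus cAMP-responsive luciferase.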
# GLP1R ag – activates the human GLP-1 receptor; HEK293 GLP-1R CRE-luciferase, luminescence, 4-6 h; cells express a hypersensitive GLP-1R form; Potency, µM (highest dose often 45.6 µM), most hits filed as activators; P43220; actives 0.007% (n = 380,000)
# Numbers stand for hits; - = inactive; ? = inconclusive; . = not tested or not shown; ! = not confirmed by another sample. Only some compounds are listed: those with a hit (about 2.4% of all), similar ones and a draw of the others. Unless noted, the call rests on the fitted dose curve; in most records, active means well fitted curve in the direction sought with a large enough effect; inconclusive means small, poorly fitted or top-dose-only effect, or another doubt; inactive means no such curve, though single readings can be large; an effect the other way counts as inactive or inconclusive.
SMILES,PTHR1 ag,TRHR enhancer,TRHR agonist,GLP1R cytotox,GLP1R inv ag,GLP1R ag
CNC(=O)C1(c2ccccc2)CCCCC1,-,.,.,-,-,-
COc1ccc(-c2ccc(/C=N/NC(=O)Cc3nnc(N)s3)o2)cc1Cl,-,-,-,-,11µM,-
Nn1cc(-c2ccccc2)nc1SCC(=O)Nc1ccc2c(c1)OCO2,-,-,-,-,-,-
COc1ccc(NC(=O)Nc2cccc(C)n2)c(OC)c1,-,33!,-,-,-,-
Oc1c(Br)cc(Br)cc1/C=N/NC(=S)N[C@H]1CC2C=CC1C2 (stereo not given in full),-,-,-,-,3.5µM,-
COCCCN1C(=O)C(=O)/C(=C(/O)c2ccc(S(=O)(=O)N3CCCCC3)cc2)C1c1cccc(OC)c1 (stereo not given),-,-,-,-,-,-
CCCCNC(=O)CCCCC(=O)N/N=C/c1cccc(Cl)c1,-,31,-,-,-,-
O=C(O)CN(CCc1ccccc1)S(=O)(=O)c1ccccc1,-,-,-,-,-,-
COC(=O)c1ccc(C)c(NC(=O)c2nn(C)c(=O)c3ccccc23)c1,-,-,-,-,-,-
CN1C(=O)/C(=C/c2ccccc2F)Sc2ccc(C(=O)NCC3CCCO3)cc21 (stereo not given),-,-,-,-,?,-
COc1cc(OC)c(C2Nc3c(C)cccc3-c3cc(C)nn32)cc1OC (stereo not given),-,31,-,-,-,.
COc1cc(C(=O)NCC(C)(C)CNC(=O)c2cc(OC)c(OC)c(OC)c2)cc(OC)c1OC,-,-,-,-,-,-
CCOc1ccc(OCC)c(NC(=O)CN2CCN(c3cc(C)ccc3C)CC2)c1,-,-,-,?,13µM,-
CN=C(Nc1cc(Cl)ccc1Cl)SC1CC(=O)N(c2ccc(C(=O)OC)cc2)C1=O (stereo not given),-,-,-,-,4µM,-
Cc1ncoc1C(=O)N1CCCC(CCC(=O)NCc2ccc(F)c(F)c2)C1 (stereo not given),-,-,-,-,-,-
CCCCNc1ncnc2c1cnn2-c1ccccc1,-,-,-,?,?,-
CCOC(=O)c1c(C)[nH]c(N=Nc2ccccc2)c1C,-,-,-,?,10µM,-
COc1ccc(N2Cc3ccccc3C2=NC(=O)c2cccc([N+](=O)[O-])c2)cc1,-,-,-,-,-,?
COc1ccc2c(c1)c(CC(=O)Nc1ccccc1OC)c(C)n2C(=O)c1ccc(Cl)cc1,-,-,-,-,10µM,-
CCCNc1nc2c(c(=O)[nH]c(=O)n2C)n1CCOc1ccccc1,-,-,-,-,-,-
Cn1c(=O)c2c(nc(NCc3ccccc3)n2Cc2ccc(F)cc2)n(C)c1=O,.,-,-,.,.,.
CSc1ccc(/C=N/n2c(C3CCCCC3)n[nH]c2=S)cc1,-,-,-,-,?,-
CCOC(=O)c1c(NC(=O)C2COc3ccccc3O2)sc2c1CC(C)(C)NC2(C)C (stereo not given),-,-,-,-,3.16µM,-
Cc1ccc(-c2ccc(/C=N/NC(=O)Cc3nnc(N)s3)o2)cc1Cl,-,-,-,-,?,-
CC(C)[C@H](NC(=O)[C@@H]1CSC2c3ccccc3C(=O)N21)C(=O)NC1CCCCC1 (stereo not given in full),-,-,-,-,?,-
Cc1ccccc1C(=O)Nc1cc(-c2cc(C(C)(C)C)oc2C)nn1C,-,-,-,-,10µM,-
O=c1c2sc(-c3ccccc3)cc2nc2n1CCCCC2,-,-,-,-,?,-
S=c1[nH]nc(-c2ccncc2)n1/N=C/c1cn(-c2ccccc2)nc1-c1ccccc1,-,30,-,-,-,-
CCOC(=O)c1c(NC(=O)CSc2nnnn2-c2ccccc2)sc2c1CC(C)(C)NC2(C)C,-,-,-,?,?,-
CCN(Cc1ccccc1)C(=O)c1ccc(CS(=O)c2ccccc2C)o1 (stereo not given),-,-,-,-,10µM,-

# High-throughput results from PubChem.
